{
  "source": "PubChem BioAssay AID1159580",
  "about": "(chemical genetic matrix, 2015)",
  "test": "chemical genetic growth profiling, strain panel (AID 1159580);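 also: tested at 20 µM; growth read once vehicle control cultures reached saturation at 30 °C; 1 = growth at the plate median or of vehicle wells; lower values mean less growth of the strain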",
  "conditions": "growth OD",
  "note": "About 2,000 (36%) of roughly 5,500 compounds were called active. Not shown: some 18% with an inconclusive outcome. This is one part of the list. Values without a mark were called inactive. Rule as the data show it: active = normalized growth mostly below about 0.91 (no sharp cut-off); inconclusive = no clear call, values can overlap the other calls; inactive = mostly above about 0.92.",
  "data": [
    {"smiles": "CC(C)=CCc1c2c(c(O)c3c(=O)c(O)c(-c4ccccc4)oc13)C=CC(C)(C)O2", "values": [
      {"measurement": "normalized growth", "setting": "S. cerevisiae deletion strains, locus YJL187C, strain SWE1, stronger effect = lower value", "result": "0.639 (active)"},
      {"measurement": "normalized growth", "setting": "S. cerevisiae deletion strains, locus YJR043C, strain POL32, stronger effect = lower value", "result": "0.496 (active)"},
      {"measurement": "normalized growth", "setting": "S. cerevisiae deletion strains, locus YKL009W, strain mrt4, stronger effect = lower value", "result": 1.02},
      {"measurement": "normalized growth", "setting": "S. cerevisiae deletion strains, locus YKL068W, stronger effect = lower value", "result": 0.977},
      {"measurement": "normalized growth", "setting": "S. cerevisiae deletion strains, locus YKL085W, strain MDH1 (second series), stronger effect = lower value", "result": 0.984},
      {"measurement": "normalized growth", "setting": "S. cerevisiae deletion strains, locus YKL085W, strain MDH1, stronger effect = lower value", "result": 0.984},
      {"measurement": "normalized growth", "setting": "S. cerevisiae deletion strains, locus YKL160W, strain elf1, stronger effect = lower value", "result": 0.99},
      {"measurement": "normalized growth", "setting": "S. cerevisiae deletion strains, locus YKL190W, strain CNB1, stronger effect = lower value", "result": "0.585 (active)"},
      {"measurement": "normalized growth", "setting": "S. cerevisiae deletion strains, locus YKR001C, strain vps1, stronger effect = lower value", "result": "0.816 (active)"},
      {"measurement": "normalized growth", "setting": "S. cerevisiae deletion strains, locus YKR026C, strain gcn3, stronger effect = lower value", "result": "0.899 (active)"},
      {"measurement": "normalized growth", "setting": "S. cerevisiae deletion strains, locus YKR091W, strain srl3, stronger effect = lower value", "result": "0.831 (active)"},
      {"measurement": "normalized growth", "setting": "S. cerevisiae deletion strains, locus YLL001W, strain dnm1, stronger effect = lower value", "result": "0.74 (active)"},
      {"measurement": "normalized growth", "setting": "S. cerevisiae deletion strains, locus YLL026W, stronger effect = lower value", "result": 0.94},
      {"measurement": "normalized growth", "setting": "S. cerevisiae deletion strains, locus YLL041C, strain sdh2, stronger effect = lower value", "result": 0.979},
      {"measurement": "normalized growth", "setting": "S. cerevisiae deletion strains, locus YLR027C, strain aat2, stronger effect = lower value", "result": "0.86 (active)"},
      {"measurement": "normalized growth", "setting": "S. cerevisiae deletion strains, locus YLR039C, strain RIC1, stronger effect = lower value", "result": "0.379 (active)"},
      {"measurement": "normalized growth", "setting": "S. cerevisiae deletion strains, locus YLR058C, strain SHM2, stronger effect = lower value", "result": "0.563 (active)"},
      {"measurement": "normalized growth", "setting": "S. cerevisiae deletion strains, locus YLR102C, strain apc9, stronger effect = lower value", "result": 0.93},
      {"measurement": "normalized growth", "setting": "S. cerevisiae deletion strains, locus YLR221C, strain rsa3, stronger effect = lower value", "result": "0.835 (active)"},
      {"measurement": "normalized growth", "setting": "S. cerevisiae deletion strains, locus YLR258W, strain gsy2, stronger effect = lower value", "result": "0.892 (active)"},
      {"measurement": "normalized growth", "setting": "S. cerevisiae deletion strains, locus YLR262C, strain YPT6 (second series), stronger effect = lower value", "result": "0.542 (active)"},
      {"measurement": "normalized growth", "setting": "S. cerevisiae deletion strains, locus YLR268W, strain sec22, stronger effect = lower value", "result": "0.633 (active)"},
      {"measurement": "normalized growth", "setting": "S. cerevisiae deletion strains, locus YLR320W, strain mms22, stronger effect = lower value", "result": "0.762 (active)"},
      {"measurement": "normalized growth", "setting": "S. cerevisiae deletion strains, locus YLR342W, strain FKS1, stronger effect = lower value", "result": "0.514 (active)"},
      {"measurement": "normalized growth", "setting": "S. cerevisiae deletion strains, locus YLR357W, strain rsc2, stronger effect = lower value", "result": "0.61 (active)"},
      {"measurement": "normalized growth", "setting": "S. cerevisiae deletion strains, locus YLR370C, strain arc18, stronger effect = lower value", "result": "0.754 (active)"},
      {"measurement": "normalized growth", "setting": "S. cerevisiae deletion strains, locus YLR371W, strain rom2, stronger effect = lower value", "result": "0.623 (active)"},
      {"measurement": "normalized growth", "setting": "S. cerevisiae deletion strains, locus YLR384C, strain iki3, stronger effect = lower value", "result": "0.723 (active)"},
      {"measurement": "normalized growth", "setting": "S. cerevisiae deletion strains, locus YLR418C, strain cdc73, stronger effect = lower value", "result": "0.502 (active)"},
      {"measurement": "normalized growth", "setting": "S. cerevisiae deletion strains, locus YML016C, strain PPZ1, stronger effect = lower value", "result": "0.484 (active)"},
      {"measurement": "normalized growth", "setting": "S. cerevisiae deletion strains, locus YML032C, strain rad52, stronger effect = lower value", "result": "0.861 (active)"},
      {"measurement": "normalized growth", "setting": "S. cerevisiae deletion strains, locus YML120C, strain ndi1, stronger effect = lower value", "result": "0.822 (active)"},
      {"measurement": "normalized growth", "setting": "S. cerevisiae deletion strains, locus YML124C, strain tub3, stronger effect = lower value", "result": "0.878 (active)"},
      {"measurement": "normalized growth", "setting": "S. cerevisiae deletion strains, locus YMR058W, strain fet3, stronger effect = lower value", "result": "0.143 (active)"},
      {"measurement": "normalized growth", "setting": "S. cerevisiae deletion strains, locus YMR078C, strain ctf18, stronger effect = lower value", "result": 0.92},
      {"measurement": "normalized growth", "setting": "S. cerevisiae deletion strains, locus YMR125W, strain sto1, stronger effect = lower value", "result": "0.872 (active)"},
      {"measurement": "normalized growth", "setting": "S. cerevisiae deletion strains, locus YMR129W, stronger effect = lower value", "result": "0.854 (active)"},
      {"measurement": "normalized growth", "setting": "S. cerevisiae deletion strains, locus YMR205C, strain PFK2, stronger effect = lower value", "result": "0.51 (active)"},
      {"measurement": "normalized growth", "setting": "S. cerevisiae deletion strains, locus YMR223W, strain ubp8, stronger effect = lower value", "result": "0.711 (active)"},
      {"measurement": "normalized growth", "setting": "S. cerevisiae deletion strains, locus YMR231W, strain pep5, stronger effect = lower value", "result": "0.533 (active)"},
      {"measurement": "normalized growth", "setting": "S. cerevisiae deletion strains, locus YMR307W, strain GAS1, stronger effect = lower value", "result": "0.53 (active)"},
      {"measurement": "normalized growth", "setting": "S. cerevisiae deletion strains, locus YNL067W, strain RPL9B, stronger effect = lower value", "result": "0.697 (active)"},
      {"measurement": "normalized growth", "setting": "S. cerevisiae deletion strains, locus YNL071W, strain lat1, stronger effect = lower value", "result": "0.898 (active)"},
      {"measurement": "normalized growth", "setting": "S. cerevisiae deletion strains, locus YNL153C, strain GIM3, stronger effect = lower value", "result": "0.619 (active)"},
      {"measurement": "normalized growth", "setting": "S. cerevisiae deletion strains, locus YNL209W, strain ssb2, stronger effect = lower value", "result": "0.277 (active)"},
      {"measurement": "normalized growth", "setting": "S. cerevisiae deletion strains, locus YNL233W, strain BNI4, stronger effect = lower value", "result": "0.548 (active)"},
      {"measurement": "normalized growth", "setting": "S. cerevisiae deletion strains, locus YNL248C, strain rpa49, stronger effect = lower value", "result": "0.842 (active)"},
      {"measurement": "normalized growth", "setting": "S. cerevisiae deletion strains, locus YNL250W, strain rad50, stronger effect = lower value", "result": 0.951},
      {"measurement": "normalized growth", "setting": "S. cerevisiae deletion strains, locus YNL271C, strain bni1, stronger effect = lower value", "result": "0.886 (active)"},
      {"measurement": "normalized growth", "setting": "S. cerevisiae deletion strains, locus YNL298W, strain CLA4, stronger effect = lower value", "result": "0.88 (active)"},
      {"measurement": "normalized growth", "setting": "S. cerevisiae deletion strains, locus YNL307C, strain MCK1, stronger effect = lower value", "result": "0.775 (active)"},
      {"measurement": "normalized growth", "setting": "S. cerevisiae deletion strains, locus YNL322C, strain KRE1 (second series), stronger effect = lower value", "result": 0.943},
      {"measurement": "normalized growth", "setting": "S. cerevisiae deletion strains, locus YNR049C, strain mso1, stronger effect = lower value", "result": 0.958},
      {"measurement": "normalized growth", "setting": "S. cerevisiae deletion strains, locus YNR052C, strain pop2, stronger effect = lower value", "result": "0.824 (active)"},
      {"measurement": "normalized growth", "setting": "S. cerevisiae deletion strains, locus YOL006C, strain TOP1, stronger effect = lower value", "result": "0.319 (active)"},
      {"measurement": "normalized growth", "setting": "S. cerevisiae deletion strains, locus YOL012C, strain htz1", "result": 0.278},
      {"measurement": "normalized growth", "setting": "S. cerevisiae deletion strains, locus YOL147C, strain pex11, stronger effect = lower value", "result": "0.873 (active)"},
      {"measurement": "normalized growth", "setting": "S. cerevisiae deletion strains, locus YOR001W, strain rrp6, stronger effect = lower value", "result": "0.836 (active)"},
      {"measurement": "normalized growth", "setting": "S. cerevisiae deletion strains, locus YOR061W, strain CKA2, stronger effect = lower value", "result": "0.528 (active)"},
      {"measurement": "normalized growth", "setting": "S. cerevisiae deletion strains, locus YOR069W, strain VPS5, stronger effect = lower value", "result": "0.606 (active)"},
      {"measurement": "normalized growth", "setting": "S. cerevisiae deletion strains, locus YOR070C, strain gyp1, stronger effect = lower value", "result": "0.77 (active)"},
      {"measurement": "normalized growth", "setting": "S. cerevisiae deletion strains, locus YOR080W, strain dia2, stronger effect = lower value", "result": "0.818 (active)"},
      {"measurement": "normalized growth", "setting": "S. cerevisiae deletion strains, locus YOR083W, strain WHI5, stronger effect = lower value", "result": "0.616 (active)"},
      {"measurement": "normalized growth", "setting": "S. cerevisiae deletion strains, locus YOR106W, strain vam3, stronger effect = lower value", "result": "0.832 (active)"},
      {"measurement": "normalized growth", "setting": "S. cerevisiae deletion strains, locus YOR136W, strain idh2, stronger effect = lower value", "result": "0.84 (active)"},
      {"measurement": "normalized growth", "setting": "S. cerevisiae deletion strains, locus YOR144C, strain elg1, stronger effect = lower value", "result": "0.893 (active)"},
      {"measurement": "normalized growth", "setting": "S. cerevisiae deletion strains, locus YOR184W, strain ser1, stronger effect = lower value", "result": "0.661 (active)"},
      {"measurement": "normalized growth", "setting": "S. cerevisiae deletion strains, locus YOR265W, strain rbl2, stronger effect = lower value", "result": "0.699 (active)"},
      {"measurement": "normalized growth", "setting": "S. cerevisiae deletion strains, locus YOR270C, strain vph1, stronger effect = lower value", "result": "0.394 (active)"},
      {"measurement": "normalized growth", "setting": "S. cerevisiae deletion strains, locus YOR290C, strain snf2, stronger effect = lower value", "result": 0.887},
      {"measurement": "normalized growth", "setting": "S. cerevisiae deletion strains, locus YOR316C, strain cot1, stronger effect = lower value", "result": "0.865 (active)"},
      {"measurement": "normalized growth", "setting": "S. cerevisiae deletion strains, locus YPL051W, strain arl3, stronger effect = lower value", "result": "0.48 (active)"},
      {"measurement": "normalized growth", "setting": "S. cerevisiae deletion strains, locus YPL078C, strain atp4, stronger effect = lower value", "result": "0.879 (active)"},
      {"measurement": "normalized growth", "setting": "S. cerevisiae deletion strains, locus YPL106C, strain sse1, stronger effect = lower value", "result": "0.83 (active)"},
      {"measurement": "normalized growth", "setting": "S. cerevisiae deletion strains, locus YPL240C, strain hsp82, stronger effect = lower value", "result": 0.956},
      {"measurement": "normalized growth", "setting": "S. cerevisiae deletion strains, locus YPL241C, strain CIN2, stronger effect = lower value", "result": "0.788 (active)"},
      {"measurement": "normalized growth", "setting": "S. cerevisiae deletion strains, locus YPR119W, strain clb2, stronger effect = lower value", "result": "0.914 (active)"},
      {"measurement": "normalized growth", "setting": "S. cerevisiae deletion strains, locus YPR141C, strain kar3, stronger effect = lower value", "result": 0.962},
      {"measurement": "normalized growth", "setting": "S. cerevisiae deletion strains, locus YPR163C, strain tif3, stronger effect = lower value", "result": "0.771 (active)"},
      {"measurement": "normalized growth", "setting": "S. cerevisiae deletion strains, locus YPR167C, strain met16, stronger effect = lower value", "result": "0.712 (active)"},
      {"measurement": "normalized growth", "setting": "S. cerevisiae deletion strains, strain wtn01, stronger effect = lower value", "result": "0.632 (active)"},
      {"measurement": "normalized growth", "setting": "S. cerevisiae strains, strain wild type, stronger effect = lower value", "result": "0.346 (active)"}
    ]}
  ]
}
